ZTA counter = counter-screen for EBNA-1 inhibitors: inhibitors of Epstein-Barr virus ZTA | P03206 | ZTA-DNA binding, fluorescence polarization | inhibition, % at 11 µM | 320,000 tested, 0.15% active | AID 2234; in the data active = inhibition above about 33%
Target sequence (P03206 whole entry, looked up): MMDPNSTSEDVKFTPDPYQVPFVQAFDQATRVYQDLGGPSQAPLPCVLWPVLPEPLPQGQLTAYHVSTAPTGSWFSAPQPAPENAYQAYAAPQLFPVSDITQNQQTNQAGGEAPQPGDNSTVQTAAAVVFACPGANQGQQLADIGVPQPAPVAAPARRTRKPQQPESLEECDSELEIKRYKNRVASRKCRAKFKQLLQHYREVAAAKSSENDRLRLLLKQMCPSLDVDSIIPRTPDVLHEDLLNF
PREPL inhibitor = inhibitors of human prolyl oligopeptidase-like enzyme PREPL; Q4J6C6; recombinant PREPL, fluorescence polarization activity-based probe; inhibition, % at 5.96 µM; 320,000 tested, 0.68% active; in the data active = inhibition above about 43%;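 also: 0% = enzyme with DMSO and 100% = wells lacking enzyme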
LYPLA2 counter = counter-screen for PME1 inhibitors: inhibitors of human LYPLA2; O95372; inhibition, % at 5.9 µM; 320,000 tested, 0.38% active; recombinant LYPLA2, FP-Rh probe fluorescence polarization;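 active = inhibition above the screen-wide mean plus 3 SD, limit set per campaign, cut at about 26% in these data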;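 also: 0% = LYPLA2 with DMSO and 100% = wells lacking LYPLA2 enzyme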
Target sequence (O95372 whole entry, looked up): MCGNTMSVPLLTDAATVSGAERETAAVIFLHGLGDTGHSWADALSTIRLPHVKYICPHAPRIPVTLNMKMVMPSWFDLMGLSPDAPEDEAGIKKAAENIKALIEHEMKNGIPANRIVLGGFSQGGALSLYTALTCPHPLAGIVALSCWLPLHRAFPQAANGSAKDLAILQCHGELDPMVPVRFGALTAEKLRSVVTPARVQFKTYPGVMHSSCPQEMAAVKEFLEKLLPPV
LYPLA1 inh = LYPLA1 (human) inhibition in PME1 counter-screen. O75608. recombinant LYPLA1, FP-Rh probe fluorescence polarization. inhibition, % at 5.9 µM. 320,000 tested, 0.16% active;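 active = inhibition above the mean of all tested compounds plus 3 SD, set per campaign, cut at about 14% in these data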;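 also: inhibitors block serine hydrolase probe labeling of LYPLA1 so polarization falls; 0% = enzyme with DMSO and 100% = wells lacking LYPLA1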
Target sequence (O75608 whole entry, looked up): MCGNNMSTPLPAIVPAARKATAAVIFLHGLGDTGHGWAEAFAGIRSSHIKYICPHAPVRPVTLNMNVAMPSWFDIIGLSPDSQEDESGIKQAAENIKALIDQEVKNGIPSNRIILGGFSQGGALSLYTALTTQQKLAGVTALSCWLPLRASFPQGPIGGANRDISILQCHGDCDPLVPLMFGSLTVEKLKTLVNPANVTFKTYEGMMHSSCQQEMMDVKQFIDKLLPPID
EBNA-1 inhibitor = blocks EBNA-1 binding to DNA; AID 1950; EBNA-1 DNA binding, fluorescence polarization; 300,000 tested, 0.34% active; inhibition, % at 14.8 µM; in the data active = inhibition above about 28%
EBNA-1 inh conf = EBNA-1 (EBV) inhibition, confirmation; shares compounds with EBNA-1 inhibitor; Recombinant EBNA-1 DBD, Cy5-DNA fluorescence polarization; inhibition, % at 14.8 µM; 830 tested, 35% active; AID 2292;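 active = mean inhibition across replicates above a set limit taken from the earlier primary screen, cut at about 28% in these data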;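 also: plate controls were EBNA-1 protein with DMSO for no effect and wells lacking EBNA-1 for full effect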
ZTA counter trip = counter-screen for EBNA-1 inhibitors: Epstein-Barr virus ZTA inhibitors, triplicate; shares compounds with EBNA-1 inhibitor; Zta-ZRE DNA binding, Cy5 fluorescence polarization; inhibition, % at 11.1 µM; 830 tested, under 10 active;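 active = mean inhibition over triplicates above a set limit taken from the primary EBNA-1 screen, cut at about 37% in these data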;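 also: purified full length Zta protein with Cy5 labeled ZRE DNA probe; 0% = Zta with DMSO and 100% = wells lacking Zta protein; inhibitors lower polarization by freeing the labeled DNA probe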
* = called active by the depositor; x = not tested or not shown; + = active, no number; ! = a repeat was not active. In the library only some 1.3% were active in any assay of this set; here they are far more common.

SMILES | ZTA counter | PREPL inhibitor | LYPLA2 counter | LYPLA1 inh | EBNA-1 inhibitor | EBNA-1 inh conf | ZTA counter trip
C/C(=N\NC(=O)c1c(Cl)cnn1C)c1cccc(NC(=O)c2ccc(C)cc2)c1 | 5.6 | -3.3 | 1.2 | 2.3 | 3.5 | x | x
CCOc1ccc(S(=O)(=O)N2CCOCC2)cc1NC(=O)c1ccc(N2CCCC2=O)cc1 | 9.3 | -3.0 | 0.9 | -9.9 | -1.6 | x | x
CCOc1ccc(CN2C(=O)c3ccccc3C2C(=O)NC(C)CC)cc1OC (stereo not drawn) | -1.0 | 0.9 | -1.8 | 0.6 | 9.2 | x | x
Cc1ccc(N=Nc2ccc(O)c(/C=N\NC(=O)c3ccc(N)cc3)c2)cc1C | -2.6 | 10.5 | 4.2 | -1.2 | 37.6* | -5.5 | 23.1
CC(=O)N1CCc2cc(S(=O)(=O)CCC(=O)NCc3ccc(F)cc3)ccc21 | 14.3 | -6.1 | -2.2 | 1.0 | 4.8 | x | x
CCOC(=O)c1c(-c2ccc(C)o2)csc1NC(=S)NC(=O)c1ccc(F)cc1 | 14.6 | 2.8 | -7.8 | -4.7 | 28.2* | 26.0 | -3.4
Cc1cccc(C(=O)NC(=S)Nc2ccc(Cc3ccncc3)cc2)c1 | -0.3 | -0.6 | 25.4 | 0.1 | -0.8 | x | x
O=C1CC(SC(=NCc2ccc3c(c2)OCO3)Nc2ccccc2)C(=O)N1c1ccccc1 (stereo not drawn) | 7.9 | 0.7 | 3.2 | 1.3 | 43.5* | -11.6 | -9.1
N#Cc1nccnc1N1CCN(C(=O)Nc2ccccc2)CC1 | 7.7 | 13.2 | 5.3 | 0.6 | -14.5 | x | x
COc1ccc(C(=O)Nc2ccccc2-c2nnn(CC(=O)NCc3ccco3)n2)cc1 | 1.7 | -5.9 | -5.2 | -1.2 | 54.3* | 15.3 | 5.8
Cc1ccc(NC(=O)Cn2cnc3c(cnn3C(C)(C)C)c2=O)cc1 | -5.3 | 9.1 | 3.3 | -0.4 | -4.5 | x | x
COc1ccc(CNC(=O)CCCCCn2c(SCC#N)nc3cc4c(cc3c2=O)OCO4)cc1 | 8.0 | 7.6 | -5.4 | -0.4 | 38.3* | 5.8 | 12.4
CC1Sc2ccc(C(=O)NCc3ccccn3)cc2NC1=O (stereo not drawn) | -24.1 | 11.7 | 3.3 | 3.9 | x | x | x
Nc1ccc(Sc2cc(Cl)nc(N)n2)cc1 | 1.4 | -0.3 | -4.8 | -7.4 | -3.6 | x | x
N#Cc1ccsc1NC(=O)COC(=O)c1cc2ccccc2cc1O | 7.8 | -0.2 | -9.1 | -7.0 | 48.4* | 13.7 | 4.8
COc1cccc(CNc2nc3ccccc3n2CCN2CCCCC2)c1 | -17.8 | 32.9 | -3.2 | 3.6 | -11.8 | x | x
COc1ccc(CN(CCN(C)C)c2ccccn2)cc1 | 30.9 | -0.3 | -2.7 | 1.0 | +! | 7.8 | 7.8
COc1ccc2oc(C(=O)N3CCCc4ccccc43)c(C)c2c1 | 4.9 | 6.7 | -0.8 | 2.6 | -2.3 | x | x
CCOC(=O)N1CCN(S(=O)(=O)c2ccc(F)c(C(=O)Nc3cc(C)cc(C)c3)c2)CC1 | -2.0 | 7.7 | 5.3 | -1.6 | 8.2 | x | x
CCC1CCCCN1C(=O)c1ccc2nc(Cc3ccc(OC)cc3)oc2c1 (stereo not drawn) | 3.6 | 18.1 | 7.8 | 4.7 | 6.6 | x | x
CC(=O)N1CCN=C1SCc1ccc(C(F)(F)F)cc1 | -9.2 | 14.9 | -7.8 | 3.5 | 40.5* | -9.4 | -1.9
Cc1onc(-c2c(Cl)cccc2Cl)c1C(=O)NC(=S)Nc1sc2c(c1C(N)=O)CCC(C)C2 (stereo not drawn) | 14.5 | 2.4 | -2.7 | -3.0 | 33.8* | 28.2* | 2.9
Nc1c(C(=O)Nc2ccc3c(c2)OCCO3)nnn1Cc1cccc(Br)c1 | -0.7 | 18.8 | -1.1 | -4.4 | 35.7* | 29.8* | 0.8
COc1ccc(C(=O)Nc2ccc3c(c2)C(=O)NC3=O)cc1 | 10.2 | -3.7 | -52.6 | -21.4 | 32.8* | 26.1 | 5.5
O=c1c2ccccc2nc2c3ccccc3c(NCc3ccco3)nn12 | 5.0 | -4.8 | 4.6 | -0.5 | 31.5* | 1.8 | -6.8
SMILES | ZTA counter | PREPL inhibitor | LYPLA2 counter | LYPLA1 inh | EBNA-1 inhibitor | EBNA-1 inh conf | ZTA counter trip
CN(c1ccc(C(=O)NCc2ccccn2)cc1)S(=O)(=O)c1ccc(Cl)cc1 | -7.0 | -12.2 | 5.9 | 0.4 | -0.9 | x | x
CCOC(=O)c1c(-c2ccc(C)o2)csc1NC(=O)CN1CCCCC1 | -18.8 | 1.8 | -0.2 | -0.2 | -11.1 | x | x
COc1ccc(C(=O)N2C(=O)c3ccc(N)cc3C2=O)cc1 | -11.1 | -13.6 | -2.4 | 2.9 | 34.1* | 27.4 | -3.9
CN(c1ccccc1)S(=O)(=O)c1cccc(NC(=O)c2ccc3ncsc3c2)c1 | 9.6 | -5.4 | -64.3 | -37.1 | -17.0 | x | x
CN(C)c1cc[n+](/C(C(=S)Nc2ccc(SC(F)F)cc2)=C(/[O-])c2ccccc2)cc1 | 0.4 | 2.7 | 5.6 | -0.5 | 57.6* | 43.4* | -9.7
Cc1cc(C)c2cc(C#N)c(SCC(=O)Nc3ccc4c(c3)OCO4)nc2c1 | -1.6 | 8.9 | -9.4 | 2.3 | 32.1* | 49.5* | 0.9
CC(=O)c1ccc(NC(=O)c2ccc(NC(=O)c3ccco3)cc2)cc1 | 16.3 | 5.9 | 5.8 | -2.2 | 14.6 | x | x
CC(=O)NC(=S)Nc1ccc(NC(=S)NC(=O)/C=C/c2ccco2)cc1 | 1.3 | -3.5 | -8.0 | -7.8 | 42.6* | 31.8* | 14.8
CC(=O)Nc1nnc(SCC(=O)c2ccc3c(c2)Cc2ccccc2-3)s1 | 8.5 | -19.9 | -19.4 | -5.4 | 40.1* | 43.3* | 2.9
COc1ccc(CC(=O)Nc2ccc3c(C)cc(=O)oc3c2)cc1OC | -8.5 | 10.8 | -2.7 | 1.6 | 40.1* | 8.2 | 0.3
Cc1ccccc1OCC(=O)Nc1ccc2c(c1)Cc1ccccc1-2 | 11.1 | 4.2 | -8.9 | -4.9 | 29.3* | 4.0 | 1.5
Cc1ccc(NC(=O)CSc2ccc(-c3ccc4c(c3)OCO4)nn2)cc1F | -10.0 | -25.8 | 5.1 | 0.9 | 52.3* | 68.2* | 1.0
O=C(NCC(c1cccs1)N1CCOCC1)C1CCN(S(=O)(=O)c2cccc(C(F)(F)F)c2)CC1 (stereo not drawn) | -1.1 | 6.3 | 6.8 | -0.8 | -4.6 | x | x
O=C(COC(=O)/C=C/c1ccc(OC(F)F)cc1)Nc1ccc(N2CCOCC2)cc1 | 8.3 | 13.2 | 8.6 | -0.5 | -6.9 | x | x
COCCOC(=O)c1c(NC(=O)CNCc2ccco2)sc(C(N)=O)c1C | 0.9 | 8.0 | 0.6 | 1.6 | -2.6 | x | x
CSc1nc2ccc(NC(=O)c3ccc(Cl)s3)cc2s1 | -5.8 | -1.5 | -3.7 | -6.2 | 37.8* | 33.5* | 3.4
O=C(c1cc2sccc2n1Cc1ccc(F)cc1)N1CCN(c2nc3ccccc3s2)CC1 | 10.8 | -8.1 | 1.9 | 0.0 | 12.0 | x | x
Oc1ccc(CN2CCN(Cc3ccccc3)CC2)c2cccnc12 | -0.3 | 20.0 | 5.6 | -1.9 | -21.5 | x | x
O=S(=O)(N/N=C/c1ccccc1OCc1ccc(Cl)cc1)c1ccccc1 | 4.2 | 12.8 | -6.3 | -8.2 | 3.6 | x | x
Cc1ccc(C(C(=O)NCC2CCCO2)N(Cc2ccccc2F)C(=O)Cn2nnc(-c3cccs3)n2)cc1 (stereo not drawn) | -9.5 | -12.5 | -6.2 | -1.2 | 36.6* | -1.0 | 0.3

Screening results (PubChem BioAssay)
